The whole screen tested about 370,000 compounds, of which about 100 (0.027%) were called active. Calls come from the whole dose curve; as a rule, active = well fitted inhibition curve with a large enough effect in the polarisation, with a control signal flat; inconclusive = small, poorly fitted or top-dose-only effect, or effect the other way, or a change in a side signal; inactive = no such curve, though single readings can be large or run the other way; the % refers to the polarisation. The list comes from a sample in which actives are over-represented; it also holds similar structures and randomly drawn compounds. Where a call stands in place of a potency, no number is given.
What follows are molecules tested against Transcriptional regulator ERG (Homo sapiens) (UniProt P11308) (assay: qHTS for Small Molecule Inhibitors of the ERG Ets/DNA interaction). Conditions: fluorescence polarization, His-ERG Ets domain / labelled DNA; series mostly up to 76.9 µM.
From the text: The Ets family of proteins is a family of ~30 conserved transcription factors defined by the presence of an ~85 amino acid domain referred to as the Ets domain, which mediates sequence-specific DNA binding to a core DNA element GGAA/T.The Ets family member ERG has been linked to several neoplasms. […] More extensive studies of the effects of over-expression of ERG in prostate cells have recently been carried out and have shown that over-expression of ERG results in increased invasion. […] We will carry out a high throughout screen to identify inhibitors of the interaction between ERG and DNA using a fluorescence polarization (FP) assay with a His-tagged ERG Ets domain and fluorescently-labeled DNA probes to develop small molecule inhibitors of this interaction as probes to test this hypothesis and lay the groundwork for the development of targeted therapies against ERG. NIH Molecular Libraries Probe Production Network [MLPCN] NIH Chemical Genomics Center [NCGC] Grant: NS066464 PI Name: John Bushweller, University of Virgina
1.5 ul of protein solution (1 uM ERG domain in 300mM KCl, 50mM Tris-HCl, 1mM EDTA, 1mM DTT, pH 7.5); 20 nl Control plate and compound library plate; 1.5 ul mixture of 5 nM Fluorescein-DNA and 100nM Texas-615-DNA solution in same buffer as above solution; measure fluorescence polarization sequentially for fluorescein (Excitation = 480 nm, Emission = 535s, 535p nm) and Texas red (Excitation = 555 nm, Emission = 632s, 632p nm).
Potency is the fitted concentration of half-maximal effect.

Chain of Transcriptional regulator ERG (Homo sapiens) (P11308 whole entry, looked up, the tested form may be a part): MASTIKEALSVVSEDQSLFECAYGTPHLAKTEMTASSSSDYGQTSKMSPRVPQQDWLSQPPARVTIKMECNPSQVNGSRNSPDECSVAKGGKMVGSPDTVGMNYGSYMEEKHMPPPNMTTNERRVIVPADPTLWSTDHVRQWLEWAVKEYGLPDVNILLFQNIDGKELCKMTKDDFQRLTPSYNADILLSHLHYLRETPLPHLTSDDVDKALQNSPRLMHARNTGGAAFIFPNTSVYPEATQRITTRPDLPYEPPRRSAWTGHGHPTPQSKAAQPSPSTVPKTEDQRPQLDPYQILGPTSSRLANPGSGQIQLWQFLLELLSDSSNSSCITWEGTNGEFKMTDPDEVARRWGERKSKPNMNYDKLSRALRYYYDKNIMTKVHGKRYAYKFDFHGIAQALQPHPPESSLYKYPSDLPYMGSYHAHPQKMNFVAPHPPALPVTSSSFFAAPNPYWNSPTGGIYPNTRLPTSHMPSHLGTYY

Row | SMILES | Potency
1 | CCc1ccc(NC(=O)c2nn(-c3ccc(C)cc3)c(=O)n(C)c2=O)cc1 | inactive
2 | O=C1Cc2cc(S(=O)(=O)Nc3ccc(OC(F)(F)F)cc3)cc3c2N1CCC3 | inactive
3 | CCc1nn(CC(=O)Nc2cccc(C)c2C)c(=O)c2cc3sccc3n12 | inactive
4 | COc1cc(NC(=O)Cn2c(=O)n(Cc3ccco3)c(=O)c3oc4ccccc4c32)cc(OC)c1 | inactive
5 | Cc1cc(C)cc(NC(=O)CSc2oc(-c3ccccc3)nc2S(=O)(=O)c2ccc(Cl)cc2)c1 | inactive
6 | CCCCc1nn2c(=O)cc(COC(=O)c3ccc(NC(=O)c4ccccc4C)cc3)nc2s1 | inactive
7 | Cc1ccc(-c2nnc(Nc3ccc(OCC(N)=O)cc3)c3ccccc23)cc1S(=O)(=O)NCC1CCCO1 (stereo not given) | inactive
8 | CC(C)c1ccc(NC(=O)C2CCN(c3nc(-c4ccc(C(C)C)cc4)no3)CC2)cc1 | inactive
9 | O=C(NC1CC(=O)N(c2ccc(F)cc2)C1)c1cccs1 (stereo not given) | inactive
10 | Cc1cc(C)cc(OCC(=O)Nc2cc(NC(=O)COc3cc(C)cc(C)c3)cc(C(=O)O)c2)c1 | inactive
11 | O=C1N(Cc2ccccc2)c2ccc(Cl)cc2C1(O)c1c[nH]c2ccccc12 (stereo not given) | inactive
12 | Cc1cccc(NC(=O)CSc2nnc(CNC(=O)c3cccc(C)c3)n2-c2ccccc2)c1 | inactive
13 | Cc1c(CNC2CCCCC2)c(C(=O)O)c(C)n1Cc1cccc(Cl)c1 | inactive
14 | Cc1cccc(N2CCN(C(=O)c3cnc(N4CCCC4)nc3C)CC2)c1C | inactive
15 | CCOc1ccccc1NC(=O)CN1CCCN(Cc2cccc(Cl)c2)S1(=O)=O | inactive
16 | CCS(=O)(=O)N1CCC(n2c(C)nc3cccnc32)CC1 | inactive
17 | COc1ccc(NC(=O)CSc2nccn2C2CCCC2)cc1OC | inactive
18 | CCOC(=O)c1ccc2c(c1)N(Cc1cccc(OC)c1)C(=O)c1ccccc1S2(=O)=O | inactive
19 | COc1cccc2c1C(=O)c1c(O)c3c(c(O)c1C2=O)CC(O)(C(C)=NNC(=O)c1ccc(Cl)c(Cl)c1)CC3OC1CC(N)C(O)C(C)O1 (stereo not given) | 2.51 µM (active)
20 | COc1ccc(C(=O)NCC(c2ccc(N(C)C)cc2)N2CCc3ccccc32)c(OC)c1 (stereo not given) | inactive
21 | Cc1ccccc1CNC(=O)C1CCCN(S(=O)(=O)N(C)c2ccc(F)cc2)C1 (stereo not given) | inactive
22 | Cc1ccc(Cl)cc1NC(=O)CCC(=O)N1CC(C)Sc2ccccc21 (stereo not given) | inactive
23 | COc1ccccc1NC(=O)C1=C(C)Nc2nc(SCC(=O)c3ccc(C)cc3)nn2C1c1ccccc1C (stereo not given) | inactive
24 | CSc1nc(Nc2ccc(F)cc2)cc(-c2ccccc2)n1 | inactive

Row | SMILES | Potency
25 | COc1ccc(OC)c(CNC(=O)Cn2nc(C)c3c(C)n(-c4ccccc4)nc3c2=O)c1 | inactive
26 | O=C(CSc1n[nH]c(-c2ccccc2)n1)N1CCCCC1 | inactive
27 | CCc1ccc(CN(Cc2ccco2)C(=O)c2ccccc2Cl)cc1 | inactive
28 | Cc1nnc(NC(=O)CSc2nc3c([nH]c4ccccc43)c(=O)n2-c2cccc(Cl)c2)s1 | inactive
29 | Cc1cc(C)cc(OCC(=O)Nc2nc(-c3ccc(F)cc3)ns2)c1 | inactive
30 | CCOC(=O)c1[nH]c(C)c(CCC(=O)NCc2ccccc2C)c1C | inactive
31 | Cc1cc(O)c(C(c2ccccc2)N2CCN(c3ccccc3F)CC2)c(=O)n1Cc1ccco1 (stereo not given) | inactive
32 | O=C(CSc1nc(=O)[nH]c2c1CCCC2)Nc1cc(C(F)(F)F)ccc1Cl | inactive
33 | CCOc1ccccc1NC(=O)CN1CCN(S(=O)(=O)c2ccc(Br)cc2)CC1 | inactive
34 | O=C(/C=C/c1cn(CC(O)CN2CCc3ccccc32)c2ccccc12)c1ccc(Br)cc1 (stereo not given) | inactive
35 | CCOc1ccc(-c2nonc2NC(=O)c2oc3ccc(C)cc3c2C)cc1OCC | inactive
36 | Cc1ccc(C(=O)CC2(O)C(=O)N(CCc3ccccc3)c3ccc(Br)cc32)cc1 (stereo not given) | inactive
37 | COc1cccc(-c2nnc(SCC(=O)N3CCC(C)CC3)o2)c1 | inactive
38 | COc1ccc(Cn2ccc3nc(C)c(C(=O)Nc4ccc(C)c(F)c4)cc3c2=O)cc1 | inactive
39 | CCN(CCCNC(=O)Cn1ncc2c3ccccc3n(C)c2c1=O)Cc1ccccc1 | inactive
40 | O=C(CC1N=C2c3ccccc3N=C(SCc3ccc(F)cc3)N2C1=O)NCc1cccs1 (stereo not given) | inactive
41 | CCOc1ccc(C(=O)/C=C/c2cn(CC(O)CN3CCCCCC3)c3ccccc23)cc1 (stereo not given) | inactive
42 | CCOC(=O)c1sc(NC(=O)/C=C/c2ccc(C(C)C)cc2)c(C(=O)OCC)c1C | inactive
43 | O=C(NCc1ccc2c(c1)CCN2C(=O)c1ccccc1)Nc1cc(F)ccc1F | inactive
44 | CCOC(=O)c1scc(-c2ccccc2)c1S(=O)(=O)Nc1ccccc1F | inactive
45 | CCOc1ccc(C2C(=O)N(C3CCCCC3)CC(=O)N2CCC2=CCCCC2)cc1OC (stereo not given) | inactive
46 | CCC(=O)N1CCc2cc(S(=O)(=O)NCCC(=O)Nc3cccc(C)c3C)ccc21 | inactive
47 | COc1ccc(OC)c(CNC(=O)CN2C(=O)CCn3nc(-c4cn(C)c5ccccc45)cc32)c1 | inactive
48 | Fc1ccccc1Oc1ncnc2c1oc1ccccc12 | inactive

Row | SMILES | Potency
49 | CC(=O)Nc1cccc(NC(=O)CSc2nccn2Cc2ccc3c(c2)OCO3)c1 | inactive
50 | COc1ccc(CNC(=O)CC2Oc3ccc(C)cc3NC2=O)cc1 (stereo not given) | inactive
51 | Cc1cccc(NC(c2cccc(F)c2)c2ccc3ccc(C)nc3c2O)n1 (stereo not given) | inactive
52 | COc1ccc(OCC(=O)Nc2cccc(C(=O)OCc3cc(=O)n4nc(C)sc4n3)c2)cc1 | inactive
53 | CC1CCN(C(=O)Cn2c(=O)n(-c3ccc(Cl)cc3)c(=O)c3c4c(sc32)CCC4)CC1 | inactive
54 | CCC1=Nc2cc(C(=O)NCCCOC(C)C)ccc2Sc2ccc(C)cc21 | inactive
55 | CCOC(=O)c1cc2c(=O)n3ccccc3nc2n(CCCOC)c1=NC(=O)C(C)(C)Oc1ccc(Cl)cc1 | inactive
56 | Cc1ccc(OCCSc2nc(C)c(Cc3ccccc3)c(=O)[nH]2)cc1 | inactive
57 | COc1ccc(OC)c(NC(=O)CSC2=Nc3ccccc3C3=NC(CC(=O)NCc4ccc(F)cc4)C(=O)N23)c1 (stereo not given) | inactive
58 | CCOc1ccc(NC(=O)c2c(NCc3cccc(OC)c3OC)sc3c2CCC3)cc1 | inactive
59 | COC(=O)c1cc(S(=O)(=O)N2CCN(c3cc(Cl)ccc3C)CC2)c[nH]1 | inactive
60 | O=C(CN1CCN(Cc2ccc(Cl)cc2)C1=O)NCc1ccc(F)cc1 | inactive
61 | O=C(NCc1ccccc1)c1ccc2c(c1)nc1n2CCCCC1 | inactive
62 | Cc1cc(N2CCCC2)ccc1NC(=O)COc1ccc(Cl)cc1 | inactive
63 | COC(=O)c1scc(-c2ccccc2)c1S(=O)(=O)Nc1ccccc1 | inactive
64 | Cc1ccc(C(=O)NCCSc2c(C)[nH]c3ccccc23)cc1C | inactive
65 | Cc1ccc(NC(=O)CSc2nc3c(c(=O)[nH]2)CN(Cc2ccc4c(c2)OCO4)CC3)cc1C | inactive
66 | COc1ccc(CCNC(=O)c2c3c(nc4ccccc24)C(=O)N(C2CCCCC2)C3)cc1OC | inactive
67 | CCC(=O)N1CCc2cc(Br)cc(S(=O)(=O)Nc3ccc(C)cc3C)c21 | inactive
68 | Cc1ccc(NC(=O)CSc2nc3ccccc3c3nc(CCn4cncc4C)nn23)cc1F | inactive
69 | COc1ccc(N2CCN(c3nc(-c4ccccc4F)nc4ccccc34)CC2)cc1 | inactive
70 | CCc1ccc(C(=O)CC2(O)C(=O)N(CCc3ccccc3)c3ccc(Br)cc32)cc1 (stereo not given) | inactive
71 | Cc1nn(CC(=O)O)c(=O)c2cc3cc(F)ccc3n12 | inactive
72 | CCCc1nn2c(=O)cc(COC(=O)c3ccc(NC(=O)COc4ccc(F)cc4)cc3)nc2s1 | inactive

Row | SMILES | Potency
73 | COc1cc(NC(=O)Cn2nc(-c3ccc(C)c(C)c3)ccc2=O)cc(OC)c1 | inactive
74 | CCOc1ccccc1CNC(=O)c1ccc(-n2c(C)cc3c2CCC(C)C3)cc1 (stereo not given) | inactive
75 | Cc1nn2c(=O)cc(COC(=O)c3cccc(NC(=O)COc4ccccc4Cl)c3)nc2s1 | inactive
76 | COc1ccc(-c2cccc(NS(=O)(=O)c3cc(C)c(OC)c(C)c3C)c2)nn1 | inactive
77 | Cc1cccc(C(=O)Nc2ccc(-c3nc4ncccc4o3)cc2C)c1 | inactive
78 | N#Cc1ccc(-c2cccs2)nc1SCc1ccc(Br)cc1 | inactive
79 | CCOC(=O)c1ccccc1NC(=O)c1nn(-c2ccc(OC)c(Cl)c2)c(=O)c2c1c1ccccc1n2C | inactive
80 | CC1Cc2cc(S(=O)(=O)CCC(=O)Nc3ccc(F)c(Cl)c3)ccc2N1C(=O)C1CC1 (stereo not given) | inactive
81 | COc1cc(NC(=O)CCn2nc(C)cc2C)cc(OC)c1OC | inactive
82 | O=C(CSc1oc(-c2ccco2)nc1S(=O)(=O)c1ccc(Cl)cc1)c1ccccc1 | inactive
83 | Cc1ccc(C)c(Nc2nnc(-c3ccc(C)c(S(=O)(=O)N4CCCCC4)c3)c3ccccc23)c1 | inactive
84 | COc1ccccc1CNC(=O)c1ccccc1NC(=O)c1nsc2ccccc12 | inactive
85 | Cc1cc(C)c(-c2n[nH]c3c2C(c2ccccc2F)N(CCO)C3=O)c(O)c1 (stereo not given) | inactive
86 | CCc1cccc(C)c1NS(=O)(=O)c1ccc(-c2cc(C)no2)s1 | inactive
87 | CCN1C(=O)c2ccccc2S(=O)c2ccc(C(=O)NCc3ccc(F)cc3)cc21 (stereo not given) | inactive
88 | CCN(CC)CCCC(C)n1c2nc(=O)[nH]c(=O)c-2nc2cc(Cl)ccc21 (stereo not given) | 35.5 µM (active)
89 | COc1ccc(NC(=O)CSC2=Nc3ccccc3C3=NC(CC(=O)NCc4ccccc4OC)C(=O)N23)cc1Cl (stereo not given) | inactive
90 | Cc1ccc(-c2cn3c(n2)sc2cc(C(=O)NCc4cccs4)ccc23)c(C)c1 | inactive
91 | CCCCNC(=O)CSc1nc2cc3c(cc2c(=O)n1CCCCCC(=O)NCc1ccc2c(c1)OCO2)OCO3 | inactive
92 | CCc1cc2c(cc(C(=O)OC)n2Cc2nc(-c3ccc(C)cc3)oc2C)s1 | inactive
93 | COC(=O)c1sccc1S(=O)(=O)N(CC(=O)Nc1ccc(C)c(F)c1)c1ccc(C)c(C)c1 | inactive
94 | O=C(Cn1c(=O)n(-c2ccc(F)cc2)c(=O)c2sccc21)Nc1cccc(C(F)(F)F)c1 | inactive
95 | Cc1ccc2oc(=O)c3cnn(CC(=O)NCc4ccccc4Cl)c3c2c1 | inactive
